# From the supplement of paper PMC8728848
# This is one part of a sample in which the strongest signals are shown more often than they occur.
# B1: AAL (Aleuria aurantia) (protein)
# chain: MPTEFLYTSKIAAISWAATGGRQQRVYFQDLNGKIREAQRGGDNPWTGGSSQNVIGEAKLFSPLAAVTWKSAQGIQIRVYCVNKDNILSEFVYDGSKWITGQLGSVGVKVGSNSKLAALQWGGSESAPPNIRVYYQKSNGSGSSIHEYVWSGKWTAGASFGSTVPGTGIGATAIGPGRLRIYYQATDNKIREHCWDSNSWYVGGFSASASAGVSIAAISWGSTPQIRVYWQKGREELYEAAYGGSWNTPGQIKDASRPTPSLPDTFIAANSSGNIDISVFFQASGVSLQQWQWISGKGWSIGAVVPTGTPAGW
# Columns and labels:
# Experiment in all cases: glycan array binding signal (z-score within array); higher = stronger binding
# Conditions in all cases: glycan notation: IUPAC condensed, linker removed; mutation: N224Q
# [1] = biological target: Gal(b1-4)GlcNAc(b1-3)Gal(b1-4)GlcNAc(b1-3)Gal(b1-4)GlcNAc(b1-3)Gal(b1-4)GlcNAc(b1-2)[Gal(b1-4)GlcNAc(b1-3)Gal(b1-4)GlcNAc(b1-3)Gal(b1-4)GlcNAc(b1-3)Gal(b1-4)GlcNAc(b1-6)]Man(a1-6)[Gal(b1-4)GlcNAc(b1-3)Gal(b1-4)GlcNAc(b1-3)Gal(b1-4)GlcNAc(b1-3)Gal(b1-4)GlcNAc(b1-2)Man(a1-3)]Man(b1-4)GlcNAc(b1-4)[Fuc(a1-6)]GlcNAc
# Summary of the method: (§1)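 The binding signal is a Z-score computed within each array and averaged over linkers. Arrays of the same protein sequence at different concentrations or buffers were also averaged together. Data originate from 3228 arrays in the Consortium for Functional Glycomics database, kept only where the protein sequence was available.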
# Gal3S(b1-4)Glc = biological target: Gal3S(b1-4)Glc
# Summary of the method: as §1
# [2] = biological target: GlcNAc(a1-4)Gal(b1-4)GlcNAc(b1-3)Gal(b1-4)Glc
# Summary of the method: as §1
# [3] = biological target: GlcNAc(b1-3)Gal(b1-4)GlcNAc(b1-3)Gal(b1-4)GlcNAc(b1-2)Man(a1-3)[GlcNAc(b1-3)Gal(b1-4)GlcNAc(b1-3)Gal(b1-4)GlcNAc(b1-2)Man(a1-6)]Man(b1-4)GlcNAc(b1-4)[Fuc(a1-6)]GlcNAc
# Summary of the method: as §1
# [4] = biological target: GlcNAc(b1-3)Gal(b1-4)GlcNAc(b1-3)Gal(b1-4)GlcNAc(b1-3)Gal(b1-4)GlcNAc(b1-2)[GlcNAc(b1-3)Gal(b1-4)GlcNAc(b1-3)Gal(b1-4)GlcNAc(b1-3)Gal(b1-4)GlcNAc(b1-6)]Man(a1-6)[GlcNAc(b1-3)Gal(b1-4)GlcNAc(b1-3)Gal(b1-4)GlcNAc(b1-3)Gal(b1-4)GlcNAc(b1-2)Man(a1-3)]Man(b1-4)GlcNAc(b1-4)[Fuc(a1-6)]GlcNAc
# Summary of the method: as §1
# [5] = biological target: GlcNAc(b1-3)Gal(b1-4)GlcNAc(b1-3)Gal(b1-4)GlcNAc(b1-3)Gal(b1-4)GlcNAc(b1-3)Gal(b1-4)GlcNAc(b1-2)Man(a1-3)[GlcNAc(b1-3)Gal(b1-4)GlcNAc(b1-3)Gal(b1-4)GlcNAc(b1-3)Gal(b1-4)GlcNAc(b1-3)Gal(b1-4)GlcNAc(b1-2)Man(a1-6)]Man(b1-4)GlcNAc(b1-4)[Fuc(a1-6)]GlcNAc
# Summary of the method: as §1
# [6] = biological target: GlcNAc(b1-3)[GlcNAc(b1-6)]Gal(b1-4)GlcNAc
# Summary of the method: as §1
# GlcNAc(b1-6)GalNAc = biological target: GlcNAc(b1-6)GalNAc
# Summary of the method: as §1
# [7] = biological target: Man(a1-2)Man(a1-3)[Man(a1-2)Man(a1-6)]Man(a1-6)[Man(a1-2)Man(a1-2)Man(a1-3)]Man(b1-4)GlcNAc(b1-4)GlcNAc
# Summary of the method: as §1
# [8] = biological target: Neu5Ac(a2-3)Gal(b1-3)GlcNAc(b1-2)Man
# Summary of the method: as §1
# [9] = biological target: Neu5Ac(a2-3)Gal(b1-4)GlcNAc(b1-2)[Neu5Ac(a2-3)Gal(b1-4)GlcNAc(b1-4)]Man(a1-3)[GlcNAc(b1-4)][Neu5Ac(a2-3)Gal(b1-4)GlcNAc(b1-2)[Neu5Ac(a2-3)Gal(b1-4)GlcNAc(b1-6)]Man(a1-6)]Man(b1-4)GlcNAc(b1-4)GlcNAc
# Summary of the method: as §1
# [10] = biological target: Neu5Ac(a2-3)Gal(b1-4)GlcNAc(b1-3)Gal(b1-4)[Fuc(a1-3)]GlcNAc
# Summary of the method: as §1
# [11] = biological target: Neu5Ac(a2-3)Gal(b1-4)[Fuc(a1-3)]GlcNAc
# Summary of the method: as §1
# [12] = biological target: Neu5Ac(a2-3)Gal(b1-4)[Fuc(a1-3)]GlcNAc(b1-2)Man
# Summary of the method: as §1
# Neu5Ac(a2-6)Gal = biological target: Neu5Ac(a2-6)Gal
# Summary of the method: as §1
# [13] = biological target: Neu5Ac(a2-6)Gal(b1-4)GlcNAc(b1-2)[Neu5Ac(a2-6)Gal(b1-4)GlcNAc(b1-6)]Man(a1-6)[Neu5Ac(a2-6)Gal(b1-4)GlcNAc(b1-2)Man(a1-3)][GlcNAc(b1-4)]Man(b1-4)GlcNAc(b1-4)GlcNAc
# Summary of the method: as §1
# [14] = biological target: Neu5Ac(a2-6)Gal(b1-4)GlcNAc(b1-3)Gal(b1-3)GlcNAc
# Summary of the method: as §1
# [15] = biological target: Neu5Ac(a2-6)GalNAc(b1-4)GlcNAc
# Summary of the method: as §1
# [16] = biological target: Neu5Ac(a2-6)GlcNAc(b1-4)GlcNAc
# Summary of the method: as §1
# [17] = biological target: Neu5Gc(a2-3)Gal(b1-4)[Fuc(a1-3)]GlcNAc
# Summary of the method: as §1
binder,measurement,setting,value
B1,glycan array binding signal (z-score),[1],-0.229
same,glycan array binding signal (z-score),Gal3S(b1-4)Glc,-0.321
same,glycan array binding signal (z-score),[2],-0.318
same,glycan array binding signal (z-score),[3],2.92
same,glycan array binding signal (z-score),[4],-0.085
same,glycan array binding signal (z-score),[5],1.97
same,glycan array binding signal (z-score),[6],-0.322
same,glycan array binding signal (z-score),GlcNAc(b1-6)GalNAc,-0.325
same,glycan array binding signal (z-score),[7],-0.312
same,glycan array binding signal (z-score),[8],-0.311
same,glycan array binding signal (z-score),[9],-0.327
same,glycan array binding signal (z-score),[10],-0.32
same,glycan array binding signal (z-score),[11],0.758
same,glycan array binding signal (z-score),[12],0.186
same,glycan array binding signal (z-score),Neu5Ac(a2-6)Gal,-0.314
same,glycan array binding signal (z-score),[13],-0.303
same,glycan array binding signal (z-score),[14],-0.324
same,glycan array binding signal (z-score),[15],-0.323
same,glycan array binding signal (z-score),[16],-0.327
same,glycan array binding signal (z-score),[17],0.052
